ChEMBL document CHEMBL1961873, “Compounds: GSK PKIS; Assays: Nanosyn kinase panel” (2012)

Columns and labels:
[1] = target: T1, Aurora kinase A (Homo sapiens) (UniProt O14965); conditions: at 1 µM;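 note: values are mean percent inhibition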
T1 sequence (whole entry): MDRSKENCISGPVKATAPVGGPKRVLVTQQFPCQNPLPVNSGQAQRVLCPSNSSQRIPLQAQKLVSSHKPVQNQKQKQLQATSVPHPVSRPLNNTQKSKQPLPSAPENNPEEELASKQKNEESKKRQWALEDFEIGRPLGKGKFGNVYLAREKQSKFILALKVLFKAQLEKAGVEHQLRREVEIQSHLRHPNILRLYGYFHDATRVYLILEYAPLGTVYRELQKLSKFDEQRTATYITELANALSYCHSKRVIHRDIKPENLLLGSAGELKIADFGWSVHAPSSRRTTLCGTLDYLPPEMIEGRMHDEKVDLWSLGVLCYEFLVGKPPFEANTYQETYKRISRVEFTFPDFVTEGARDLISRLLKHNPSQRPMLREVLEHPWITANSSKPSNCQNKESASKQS

[2] = target: Aurora kinase B (Homo sapiens) (UniProt Q96GD4); conditions: at 0.1 µM
[3] = target: Aurora kinase B (Homo sapiens) (UniProt Q96GD4); conditions: at 1 µM
[4] = target: T2, Aurora kinase C (Homo sapiens) (UniProt Q9UQB9); conditions: at 0.1 µM
T2 sequence (whole entry): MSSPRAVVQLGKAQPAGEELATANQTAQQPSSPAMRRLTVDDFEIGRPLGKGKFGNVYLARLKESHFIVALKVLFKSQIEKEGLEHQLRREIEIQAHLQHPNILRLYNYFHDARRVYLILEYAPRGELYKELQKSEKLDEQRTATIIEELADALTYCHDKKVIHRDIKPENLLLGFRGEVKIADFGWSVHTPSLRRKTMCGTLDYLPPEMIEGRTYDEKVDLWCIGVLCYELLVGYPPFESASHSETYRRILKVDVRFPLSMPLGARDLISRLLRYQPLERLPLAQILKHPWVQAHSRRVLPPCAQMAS

[5] = target: Serine/threonine-protein kinase 10 (Homo sapiens) (UniProt O94804); conditions: at 0.1 µM
[6] = target: Serine/threonine-protein kinase 10 (Homo sapiens) (UniProt O94804); conditions: at 1 µM
[7] = target: T3, Mitogen-activated protein kinase kinase kinase kinase 2 (Homo sapiens) (UniProt Q12851); conditions: at 0.1 µM
T3 sequence (whole entry): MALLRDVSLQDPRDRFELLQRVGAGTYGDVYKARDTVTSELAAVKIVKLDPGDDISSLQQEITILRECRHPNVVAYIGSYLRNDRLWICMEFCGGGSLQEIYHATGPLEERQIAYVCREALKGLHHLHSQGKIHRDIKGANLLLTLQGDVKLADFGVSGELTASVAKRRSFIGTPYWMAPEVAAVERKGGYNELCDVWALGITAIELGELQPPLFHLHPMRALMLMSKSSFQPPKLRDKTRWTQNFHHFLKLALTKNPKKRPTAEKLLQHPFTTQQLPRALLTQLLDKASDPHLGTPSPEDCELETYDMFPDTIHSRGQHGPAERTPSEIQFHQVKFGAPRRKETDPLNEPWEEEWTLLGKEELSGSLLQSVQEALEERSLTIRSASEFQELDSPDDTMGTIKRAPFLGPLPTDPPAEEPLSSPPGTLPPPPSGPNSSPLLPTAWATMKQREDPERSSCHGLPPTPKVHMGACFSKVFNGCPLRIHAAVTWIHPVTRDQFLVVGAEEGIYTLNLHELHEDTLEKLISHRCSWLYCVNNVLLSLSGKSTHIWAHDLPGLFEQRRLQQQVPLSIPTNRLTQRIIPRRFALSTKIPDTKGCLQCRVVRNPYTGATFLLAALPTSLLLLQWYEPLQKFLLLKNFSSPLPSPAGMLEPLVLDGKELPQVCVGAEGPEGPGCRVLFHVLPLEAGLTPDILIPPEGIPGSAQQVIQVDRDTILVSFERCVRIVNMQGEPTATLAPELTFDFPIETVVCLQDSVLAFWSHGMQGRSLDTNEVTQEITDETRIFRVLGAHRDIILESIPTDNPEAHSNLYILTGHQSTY

[8] = target: T3, Mitogen-activated protein kinase kinase kinase kinase 2 (Homo sapiens); conditions: at 1 µM
[9] = target: Mitogen-activated protein kinase kinase kinase kinase 4 (Homo sapiens) (UniProt O95819); conditions: at 0.1 µM
[10] = target: Mitogen-activated protein kinase kinase kinase kinase 4 (Homo sapiens) (UniProt O95819); conditions: at 1 µM
[11] = target: Dual specificity mitogen-activated protein kinase kinase 1 (Homo sapiens) (UniProt Q02750); conditions: at 0.1 µM
[12] = target: Dual specificity mitogen-activated protein kinase kinase 1 (Homo sapiens) (UniProt Q02750); conditions: at 1 µM
[13] = target: Misshapen-like kinase 1 (Homo sapiens) (UniProt Q8N4C8); conditions: at 0.1 µM
[14] = target: Misshapen-like kinase 1 (Homo sapiens) (UniProt Q8N4C8); conditions: at 1 µM
[15] = target: T4, Serine/threonine-protein kinase 4 (Homo sapiens) (UniProt Q13043); conditions: at 0.1 µM
T4 sequence (whole entry): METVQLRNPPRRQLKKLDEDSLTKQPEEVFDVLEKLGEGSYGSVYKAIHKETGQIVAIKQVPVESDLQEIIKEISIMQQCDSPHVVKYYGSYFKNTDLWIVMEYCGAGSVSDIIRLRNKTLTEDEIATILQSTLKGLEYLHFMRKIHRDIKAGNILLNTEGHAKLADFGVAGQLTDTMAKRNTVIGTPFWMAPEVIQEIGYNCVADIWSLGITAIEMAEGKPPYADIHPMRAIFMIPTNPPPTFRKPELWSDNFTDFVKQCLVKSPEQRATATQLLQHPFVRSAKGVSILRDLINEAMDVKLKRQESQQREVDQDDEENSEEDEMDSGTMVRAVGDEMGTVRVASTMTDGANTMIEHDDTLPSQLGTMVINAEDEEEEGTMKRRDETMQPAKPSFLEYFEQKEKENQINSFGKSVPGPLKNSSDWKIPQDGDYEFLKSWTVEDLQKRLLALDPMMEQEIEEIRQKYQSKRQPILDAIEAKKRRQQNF

[16] = target: T4, Serine/threonine-protein kinase 4 (Homo sapiens); conditions: at 1 µM
[17] = target: T5, Serine/threonine-protein kinase 3 (Homo sapiens) (UniProt Q13188); conditions: at 0.1 µM
T5 sequence (whole entry): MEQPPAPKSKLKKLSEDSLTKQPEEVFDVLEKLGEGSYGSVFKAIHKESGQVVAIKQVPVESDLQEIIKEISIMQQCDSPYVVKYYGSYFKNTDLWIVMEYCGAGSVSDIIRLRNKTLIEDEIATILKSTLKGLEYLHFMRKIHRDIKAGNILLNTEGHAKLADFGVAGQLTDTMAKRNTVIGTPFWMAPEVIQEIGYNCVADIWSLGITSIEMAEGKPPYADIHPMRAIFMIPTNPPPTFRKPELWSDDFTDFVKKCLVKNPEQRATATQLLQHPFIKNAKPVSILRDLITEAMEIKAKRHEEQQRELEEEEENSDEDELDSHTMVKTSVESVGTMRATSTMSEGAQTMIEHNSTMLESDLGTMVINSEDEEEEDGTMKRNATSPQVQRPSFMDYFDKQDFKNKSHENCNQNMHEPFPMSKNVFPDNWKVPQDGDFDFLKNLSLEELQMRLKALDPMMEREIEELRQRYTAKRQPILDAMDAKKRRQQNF

[18] = target: T5, Serine/threonine-protein kinase 3 (Homo sapiens); conditions: at 1 µM
[19] = target: Serine/threonine-protein kinase 26 (Homo sapiens) (UniProt Q9P289); conditions: at 0.1 µM
[20] = target: T2, Aurora kinase C (Homo sapiens); conditions: at 1 µM

Serine/threonine-protein kinase 26 (Homo sapiens), sequence (Q9P289 2-416 limits assumed): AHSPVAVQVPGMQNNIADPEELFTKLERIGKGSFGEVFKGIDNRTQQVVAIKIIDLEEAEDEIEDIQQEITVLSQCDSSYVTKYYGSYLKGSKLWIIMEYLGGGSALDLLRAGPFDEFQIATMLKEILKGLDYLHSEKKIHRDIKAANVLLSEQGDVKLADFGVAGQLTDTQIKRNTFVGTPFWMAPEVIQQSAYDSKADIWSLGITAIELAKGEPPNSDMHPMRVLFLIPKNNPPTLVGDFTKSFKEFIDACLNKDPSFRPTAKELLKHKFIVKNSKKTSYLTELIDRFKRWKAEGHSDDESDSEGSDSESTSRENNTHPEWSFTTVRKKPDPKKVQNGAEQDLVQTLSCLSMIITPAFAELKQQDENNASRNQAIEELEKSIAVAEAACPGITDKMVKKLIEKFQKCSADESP
Dual specificity mitogen-activated protein kinase kinase 1 (Homo sapiens), sequence (Q02750 whole entry): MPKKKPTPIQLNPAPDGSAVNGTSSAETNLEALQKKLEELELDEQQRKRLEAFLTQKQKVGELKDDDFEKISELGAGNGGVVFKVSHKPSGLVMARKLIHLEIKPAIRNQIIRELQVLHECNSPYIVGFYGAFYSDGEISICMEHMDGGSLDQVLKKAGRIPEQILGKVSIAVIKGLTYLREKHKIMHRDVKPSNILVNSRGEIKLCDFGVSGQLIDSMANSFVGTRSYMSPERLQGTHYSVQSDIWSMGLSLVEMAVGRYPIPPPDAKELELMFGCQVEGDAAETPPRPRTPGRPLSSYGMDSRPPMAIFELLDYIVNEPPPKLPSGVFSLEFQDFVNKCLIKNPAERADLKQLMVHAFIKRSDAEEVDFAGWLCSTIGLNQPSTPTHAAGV
Aurora kinase B (Homo sapiens), sequence (Q96GD4 whole entry): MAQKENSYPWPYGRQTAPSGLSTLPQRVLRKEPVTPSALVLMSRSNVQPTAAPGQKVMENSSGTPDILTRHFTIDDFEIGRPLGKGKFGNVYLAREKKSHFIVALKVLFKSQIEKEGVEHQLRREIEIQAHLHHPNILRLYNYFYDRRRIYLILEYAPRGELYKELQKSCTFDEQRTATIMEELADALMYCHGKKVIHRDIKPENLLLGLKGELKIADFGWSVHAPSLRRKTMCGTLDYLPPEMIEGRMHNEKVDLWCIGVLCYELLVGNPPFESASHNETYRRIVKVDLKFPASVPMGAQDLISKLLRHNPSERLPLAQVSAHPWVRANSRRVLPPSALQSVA
Mitogen-activated protein kinase kinase kinase kinase 4 (Homo sapiens), sequence (O95819 2-1239 limits assumed): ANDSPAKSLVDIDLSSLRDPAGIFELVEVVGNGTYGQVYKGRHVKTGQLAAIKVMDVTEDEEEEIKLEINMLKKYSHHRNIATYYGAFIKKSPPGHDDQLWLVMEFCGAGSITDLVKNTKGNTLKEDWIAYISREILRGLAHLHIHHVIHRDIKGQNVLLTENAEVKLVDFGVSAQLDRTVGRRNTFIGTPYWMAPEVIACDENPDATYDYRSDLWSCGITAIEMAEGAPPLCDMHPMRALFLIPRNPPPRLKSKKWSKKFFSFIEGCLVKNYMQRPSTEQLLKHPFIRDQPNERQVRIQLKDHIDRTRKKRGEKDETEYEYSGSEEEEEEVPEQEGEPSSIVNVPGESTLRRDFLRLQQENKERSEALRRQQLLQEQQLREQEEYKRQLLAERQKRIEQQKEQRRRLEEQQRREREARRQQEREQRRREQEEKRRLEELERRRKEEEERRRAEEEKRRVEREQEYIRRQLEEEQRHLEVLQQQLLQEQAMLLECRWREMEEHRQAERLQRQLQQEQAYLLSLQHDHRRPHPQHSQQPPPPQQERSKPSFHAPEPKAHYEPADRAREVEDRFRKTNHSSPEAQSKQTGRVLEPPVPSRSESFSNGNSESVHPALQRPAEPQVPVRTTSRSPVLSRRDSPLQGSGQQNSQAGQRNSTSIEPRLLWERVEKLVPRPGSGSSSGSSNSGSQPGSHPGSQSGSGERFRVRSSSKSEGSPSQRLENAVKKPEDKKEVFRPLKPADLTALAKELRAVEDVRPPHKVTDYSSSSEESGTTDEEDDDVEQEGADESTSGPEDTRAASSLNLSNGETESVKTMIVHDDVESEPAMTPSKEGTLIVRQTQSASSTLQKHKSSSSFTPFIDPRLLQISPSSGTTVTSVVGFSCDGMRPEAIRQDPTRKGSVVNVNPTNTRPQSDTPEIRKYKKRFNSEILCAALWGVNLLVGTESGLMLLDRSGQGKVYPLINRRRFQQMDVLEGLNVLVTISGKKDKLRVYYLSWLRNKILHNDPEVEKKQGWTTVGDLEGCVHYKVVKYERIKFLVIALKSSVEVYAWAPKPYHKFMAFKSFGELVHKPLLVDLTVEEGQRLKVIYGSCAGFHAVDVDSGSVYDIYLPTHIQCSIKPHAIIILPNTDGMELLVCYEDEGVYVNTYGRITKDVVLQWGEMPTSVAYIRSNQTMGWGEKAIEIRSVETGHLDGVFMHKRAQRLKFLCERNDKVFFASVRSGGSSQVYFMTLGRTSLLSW
Serine/threonine-protein kinase 10 (Homo sapiens), sequence (O94804 whole entry, looked up): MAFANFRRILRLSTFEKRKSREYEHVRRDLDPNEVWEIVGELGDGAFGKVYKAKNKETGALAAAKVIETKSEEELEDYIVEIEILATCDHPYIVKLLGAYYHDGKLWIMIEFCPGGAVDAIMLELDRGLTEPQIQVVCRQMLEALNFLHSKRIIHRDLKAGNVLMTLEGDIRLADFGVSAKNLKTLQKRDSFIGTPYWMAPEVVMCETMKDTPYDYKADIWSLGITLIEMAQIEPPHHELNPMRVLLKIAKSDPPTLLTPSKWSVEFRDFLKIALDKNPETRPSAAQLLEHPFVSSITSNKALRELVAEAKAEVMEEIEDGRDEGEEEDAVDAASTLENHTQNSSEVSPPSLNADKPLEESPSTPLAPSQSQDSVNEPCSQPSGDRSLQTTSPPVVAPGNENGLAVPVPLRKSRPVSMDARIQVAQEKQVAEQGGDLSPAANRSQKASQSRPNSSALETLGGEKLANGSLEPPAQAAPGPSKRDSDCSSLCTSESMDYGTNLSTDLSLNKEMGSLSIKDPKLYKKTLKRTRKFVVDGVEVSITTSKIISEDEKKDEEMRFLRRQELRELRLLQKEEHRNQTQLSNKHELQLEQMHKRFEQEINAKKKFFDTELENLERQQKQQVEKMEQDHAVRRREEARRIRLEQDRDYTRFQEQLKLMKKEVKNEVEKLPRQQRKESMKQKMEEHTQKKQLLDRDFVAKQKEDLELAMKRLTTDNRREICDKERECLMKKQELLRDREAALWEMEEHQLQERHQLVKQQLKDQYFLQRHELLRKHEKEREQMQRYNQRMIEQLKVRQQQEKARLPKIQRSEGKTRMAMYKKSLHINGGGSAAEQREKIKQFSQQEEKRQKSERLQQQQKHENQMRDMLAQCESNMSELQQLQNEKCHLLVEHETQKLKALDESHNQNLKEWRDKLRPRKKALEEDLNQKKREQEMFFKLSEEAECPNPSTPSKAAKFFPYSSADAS
Misshapen-like kinase 1 (Homo sapiens), sequence (Q8N4C8 whole entry, looked up): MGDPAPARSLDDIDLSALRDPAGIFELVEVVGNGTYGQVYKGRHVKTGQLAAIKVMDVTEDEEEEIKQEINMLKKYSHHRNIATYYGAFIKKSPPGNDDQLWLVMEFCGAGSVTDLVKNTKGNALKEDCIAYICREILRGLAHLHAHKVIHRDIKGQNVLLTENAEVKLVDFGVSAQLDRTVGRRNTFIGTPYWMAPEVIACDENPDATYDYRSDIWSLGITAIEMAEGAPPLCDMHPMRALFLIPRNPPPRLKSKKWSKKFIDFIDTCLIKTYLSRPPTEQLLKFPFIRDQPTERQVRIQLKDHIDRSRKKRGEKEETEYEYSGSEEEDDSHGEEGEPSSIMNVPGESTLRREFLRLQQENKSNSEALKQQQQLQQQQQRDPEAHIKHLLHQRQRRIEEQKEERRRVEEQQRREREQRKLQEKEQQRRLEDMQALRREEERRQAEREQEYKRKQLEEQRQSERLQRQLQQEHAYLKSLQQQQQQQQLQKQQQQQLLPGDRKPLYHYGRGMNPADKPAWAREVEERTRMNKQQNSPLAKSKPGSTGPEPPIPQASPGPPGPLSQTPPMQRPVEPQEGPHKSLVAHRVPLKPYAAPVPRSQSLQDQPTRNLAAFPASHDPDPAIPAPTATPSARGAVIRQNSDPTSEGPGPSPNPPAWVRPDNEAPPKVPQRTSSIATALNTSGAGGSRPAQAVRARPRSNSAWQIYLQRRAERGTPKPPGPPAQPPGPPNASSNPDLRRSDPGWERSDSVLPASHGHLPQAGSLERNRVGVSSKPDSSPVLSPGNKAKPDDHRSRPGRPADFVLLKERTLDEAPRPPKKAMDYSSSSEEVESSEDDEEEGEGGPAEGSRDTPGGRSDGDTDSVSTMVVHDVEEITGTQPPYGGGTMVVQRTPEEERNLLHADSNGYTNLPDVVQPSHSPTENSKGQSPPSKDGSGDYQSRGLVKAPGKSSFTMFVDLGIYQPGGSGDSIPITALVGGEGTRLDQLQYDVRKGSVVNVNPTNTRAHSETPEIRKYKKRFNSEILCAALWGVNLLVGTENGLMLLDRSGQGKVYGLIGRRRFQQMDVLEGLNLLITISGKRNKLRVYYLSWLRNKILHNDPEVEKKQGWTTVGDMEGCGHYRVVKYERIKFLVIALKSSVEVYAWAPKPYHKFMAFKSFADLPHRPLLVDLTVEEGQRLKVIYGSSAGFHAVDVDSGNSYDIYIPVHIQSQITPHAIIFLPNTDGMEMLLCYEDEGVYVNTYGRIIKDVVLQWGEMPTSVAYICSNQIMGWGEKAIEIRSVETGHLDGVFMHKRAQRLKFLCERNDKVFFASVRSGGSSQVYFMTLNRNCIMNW

SMILES	inhibition [1]	inhibition [2]	inhibition [3]	inhibition [4]	inhibition [5]	inhibition [6]	inhibition [7]	inhibition [8]	inhibition [9]	inhibition [10]	inhibition [11]	inhibition [12]	inhibition [13]	inhibition [14]	inhibition [15]	inhibition [16]	inhibition [17]	inhibition [18]	inhibition [19]	inhibition [20]
Nc1nc(-c2ccccn2)c(-c2ccc3ncccc3n2)s1	9.43%	1.61%	8.29%	2.42%	2.91%	5.82%	0.08%	2.92%	5.35%	9.69%	2.95%	2.78%	5.37%	7.86%	5.62%	6.85%	5.79%	6.4%	-2.14%	–
O=C1NC(=O)C(N2CCc3ccccc32)=C1c1ccc(Cl)cc1	15.5%	5.02%	13.8%	3.07%	7.48%	8.68%	1.87%	6.3%	4.26%	9.97%	5.02%	5.22%	5.14%	10.3%	6.36%	7.67%	6.26%	7.91%	-1.31%	15.9%
COc1ccc(-c2nn3ncccc3c2-c2ccnc(Nc3ccc(Cl)c(C(F)(F)F)c3)n2)cc1	6.68%	4.71%	2.65%	0.61%	4.44%	10.5%	0.35%	0.58%	3.81%	14.7%	2.33%	1.56%	3.94%	10.2%	1.84%	5.36%	2.73%	6.97%	0.59%	-3.91%
Nc1ncnc2occ(-c3ccc(NC(=O)Nc4cc(C(F)(F)F)cc(C(F)(F)F)c4)cc3)c12	46%	10.6%	44.5%	1.5%	9.76%	29%	15.7%	48.9%	2.54%	5.19%	0.93%	3.12%	5.87%	-1.47%	3.59%	6.92%	4.8%	5.55%	-0.71%	79.7%
Cn1cc(C=C2C(=O)Nc3cccnc32)c2ccccc21	57%	7.66%	55.1%	5.21%	3.81%	12%	2.96%	17.9%	6.66%	29%	2.69%	7.29%	7.13%	23.6%	13.7%	47.9%	10.5%	33.8%	1.41%	62.6%
CN1CCC(C(=O)Nc2n[nH]c3nnc(-c4ccccc4)cc23)CC1	8.78%	3.81%	9.47%	4.39%	8.49%	9.99%	0.73%	3.35%	6.6%	14.1%	6.89%	5.56%	6.64%	14.6%	4.72%	13%	5.88%	9.3%	-0.64%	-2.07%
NS(=O)(=O)c1cccc(-c2ccc3c(NC(=O)C4CC4)n[nH]c3c2)c1	14.4%	1.82%	1.24%	-1.44%	1.33%	7.09%	2.11%	7.37%	1.63%	10%	-1.43%	2.83%	1.11%	8.09%	-3.97%	-4.72%	-3.79%	-2.35%	0%	2.43%
